Several values for one entry are separate records, joined by “and”; a condition that tells them apart may be missing. Identical values can stand only once. Records with an inconclusive call do not appear. Where a call stands in place of a potency, no number is given. A structure can be active in one record and inactive in another. Activity calls are given as the source filed them. Unless noted, calls follow the shape of the dose curve; as a rule, active = well fitted curve in the direction sought with a large enough effect in the repeat runs; inconclusive = weak or mixed curves; inactive = no such curve, though single readings can be large; an effect the other way counts as inactive or inconclusive.
How the values were obtained:
[1] = qHTS assay to identify small molecule antagonists of the estrogen related receptor (ERR) signaling pathway from Tox21 library - cell viability counter screen (AID 1224834); also: nearly all actives have a fitted effect of over 30% in size; also: potency is read from the fitted curve at half-maximal effect
Summary of the method: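 Cytotoxicity of test substances is gauged in the same ERR cells used for the antagonist screen, after 17.5 h of compound treatment at 37 C, by CellTiter-Fluor fluorescence measured after 30 min.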

[2] = molecular target: Luciferin 4-monooxygenase (Photinus pyralis) (UniProt P08659); experiment: qHTS assay to identify small molecule inhibitors of firefly luciferase (AID 1224835); also: nearly all actives have a fitted effect of over 25% in size
Luciferin 4-monooxygenase (Photinus pyralis), sequence (P08659 whole entry, looked up): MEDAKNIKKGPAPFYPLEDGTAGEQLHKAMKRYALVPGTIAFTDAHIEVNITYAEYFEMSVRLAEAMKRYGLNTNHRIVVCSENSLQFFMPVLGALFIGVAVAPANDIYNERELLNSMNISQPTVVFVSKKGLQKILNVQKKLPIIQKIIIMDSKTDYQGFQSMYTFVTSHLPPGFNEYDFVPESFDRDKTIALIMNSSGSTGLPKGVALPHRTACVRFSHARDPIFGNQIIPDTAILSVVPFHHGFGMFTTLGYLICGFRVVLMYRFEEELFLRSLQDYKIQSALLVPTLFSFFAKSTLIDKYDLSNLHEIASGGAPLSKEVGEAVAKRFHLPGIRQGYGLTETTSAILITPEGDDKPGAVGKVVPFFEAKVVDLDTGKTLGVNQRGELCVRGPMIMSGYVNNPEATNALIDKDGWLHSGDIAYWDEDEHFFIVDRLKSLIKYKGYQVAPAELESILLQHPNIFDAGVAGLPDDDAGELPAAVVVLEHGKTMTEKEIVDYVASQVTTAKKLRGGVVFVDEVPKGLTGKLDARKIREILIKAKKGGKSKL
Summary of the method: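 Biochemical qHTS: compounds run as interplate titrations against purified firefly enzyme, with D-luciferin and ATP each at its KM concentration. Light output recorded by CCD imaging.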

[3] = qHTS assay to identify small molecule agonists of the constitutive androstane receptor (CAR) signaling pathway - cell viability counter screen (AID 1224836); also: nearly all actives have a fitted effect of over 45% in size
Summary of the method: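 Viability read-out: CellTiter-Fluor fluorescence after 23 h compound exposure at 37 C/5% CO2 in double-stable HepG2-CYP2B6-hCAR cells, with PK11195 present at 0.75 uM final; compounds tested in 15-point titration.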

[4] = qHTS assay to identify small molecule antagonists of the constitutive androstane receptor (CAR) signaling pathway - cell viability counter screen (AID 1224837); also: nearly all actives have a fitted effect of over 45% in size
Summary of the method: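 Multiplexed cytotoxicity read-out for the CAR antagonist screen: double-stable HepG2-CYP2B6-hCAR cells co-treated with 50 nM CITCO (final) and compound over 15 concentrations, incubated 23 hr, then assessed by CellTiter-Fluor fluorescence.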

[5] = qHTS assay to identify small molecule antagonists of the estrogen related receptor signaling pathway with the pleiotropic PPARgamma coactivator (PGC) from Tox21 10K library - cell viability counter screen (AID 1224840; active = well fitted cell-killing curve with a large enough effect in the repeat runs, not every such curve was filed as active; also: nearly all actives have a fitted effect of over 40% in size)
Summary of the method: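 Step one, plate 2,000 PGC/ERR cells per well; step two, incubate 6 h at 37 C/5% CO2; step three, pin-transfer compounds; step four, incubate 17.5 h; step five, add CellTiter-Fluor and read fluorescence after 30 min.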

[6] = molecular target: Thyrotropin receptor (Homo sapiens) (UniProt P16473); experiment: qHTS assay to identify small molecule agonists of the thyroid stimulating hormone receptor (TSHR) signaling pathway (AID 1224843; calls by dose curve; also: nearly all actives have a fitted effect of over 45% in size; also: potency is read from the fitted curve at half-maximal effect)
Thyrotropin receptor (Homo sapiens), sequence (P16473 whole entry, looked up): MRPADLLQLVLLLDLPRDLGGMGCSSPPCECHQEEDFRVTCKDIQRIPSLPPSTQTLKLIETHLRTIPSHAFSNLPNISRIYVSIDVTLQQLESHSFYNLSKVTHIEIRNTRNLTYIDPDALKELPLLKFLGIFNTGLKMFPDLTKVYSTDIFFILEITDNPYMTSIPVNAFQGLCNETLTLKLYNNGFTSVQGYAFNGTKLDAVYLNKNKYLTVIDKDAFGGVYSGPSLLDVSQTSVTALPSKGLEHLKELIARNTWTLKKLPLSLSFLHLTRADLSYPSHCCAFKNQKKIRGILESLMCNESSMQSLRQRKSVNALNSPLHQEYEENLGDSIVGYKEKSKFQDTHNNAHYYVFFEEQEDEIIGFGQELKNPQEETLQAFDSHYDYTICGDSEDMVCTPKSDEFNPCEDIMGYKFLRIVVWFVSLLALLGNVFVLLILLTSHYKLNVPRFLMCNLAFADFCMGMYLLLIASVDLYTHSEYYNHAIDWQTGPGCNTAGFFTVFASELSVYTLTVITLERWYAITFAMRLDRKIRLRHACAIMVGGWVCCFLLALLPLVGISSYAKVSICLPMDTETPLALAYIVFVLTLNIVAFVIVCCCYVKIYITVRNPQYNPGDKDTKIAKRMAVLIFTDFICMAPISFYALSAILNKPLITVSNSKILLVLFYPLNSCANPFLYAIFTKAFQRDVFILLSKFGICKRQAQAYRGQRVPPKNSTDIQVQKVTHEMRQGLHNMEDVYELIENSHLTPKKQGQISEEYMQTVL
Summary of the method: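 TSHR-HEK293 cells in agonist mode, 30 min room-temperature step, then cAMP measured by competitive HTRF (cAMP-d2 with anti-cAMP cryptate) after 1 h at room temperature. Tested at 15 concentrations in triplicate.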

[7] = qHTS assay to identify small molecule agonists of the hypoxia (HIF-1) signaling pathway - cell viability counter screen (AID 1224844; calls by dose curve; also: nearly all actives have a fitted effect of over 50% in size)
Summary of the method: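 Tox21 10K compounds were added to HRE-bla ME-180 cells (0.5% dialyzed FBS) and incubated 17 hrs at 37C; ATP-based CellTiter-Glo luminescence then reported cell viability in the same wells.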

[8] = qHTS assay to identify small molecule agonists of H2AX (AID 1224845; active = well fitted activation curve with a large enough effect in the signal ratio in the repeat runs, not every such curve was filed as active; the % refers to the signal ratio)
Summary of the method: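 Wild-type CHO-K1 cells, plated overnight, exposed 3hr at 37C to 15 concentrations (0.76% DMSO final). Lysed, then HTRF anti-pH2AX (S139) cryptate and anti-H2AX-d2 antibodies, 24 hr room temperature; 665/620 nm emission read.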

[9] = qHTS assay to identify small molecule agonists of the hypoxia (HIF-1) signaling pathway (AID 1224846; active = well fitted activation curve with a large enough effect in the signal ratio in the repeat runs, not every such curve was filed as active; the % refers to the signal ratio)
Summary of the method: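 Steps: seed ME-180 HRE-bla cells (2,000/well, 0.5% dialyzed FBS); incubate 5 hrs at 37C; pin-transfer compounds or DMSO; incubate 17 hrs; add LiveBLAzer B/G substrate CCF4-AM; measure reporter activation by FRET.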

[10] = qHTS assay to identify small molecule agonists of H2AX - cell viability counter screen (AID 1224847; calls by dose curve; also: top concentration of the series differs between compounds; nearly all actives have a fitted effect of over 30% in size)
Summary of the method: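 CHO-K1 wt, 1000 cells/well, o/n 37C; cpds 15 conc, 3 h 37C, 0.76% DMSO; CellTiter-Glo, 30 min RT, luminescence.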

[11] = qHTS RealTime-Glo MT Cell Viability Assay in HepG2 cells - 24 hour (AID 1224867); also: nearly all actives have a fitted effect of over 50% in size
Summary of the method: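 Cells + NanoLuc/prosubstrate dispensed (600 cells/well) → 5 h at 37 C/5% CO2 → compounds in DMSO transferred → 40 h incubation at 37 C, luminescence read at 0, 8, 16, 24, 32, 40 h.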

[12] = qHTS RealTime-Glo MT Cell Viability Assay in HEK293 cells - 32 hour (AID 1224868); also: nearly all actives have a fitted effect of over 50% in size; also: potency is read from the fitted curve at half-maximal effect
Summary of the method: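 Tox21 10K qHTS, HEK293, 600 cells/well, RealTime-Glo reagent co-dispensed with cells; 5 h preincubation, compound by pintool, 37 C, luminescence at 0–40 h.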

[13] = A CellTox Green Cytotoxicity Assay to monitor cytotoxicity in HEK293 cells - 0 hour (AID 1224869); also: nearly all actives have a fitted effect of over 50% in size
Summary of the method: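 Cytotoxicity was tracked continuously in HEK293 cells by a DNA-binding dye excluded from viable cells. Compounds were transferred in DMSO 5 h after seeding; fluorescence was recorded at intervals up to 40 h.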

[14] = molecular target: Nuclear receptor subfamily 1 group I member 3 (Homo sapiens) (UniProt Q14994); experiment: qHTS assay to identify small molecule antagonists of the constitutive androstane receptor (CAR) signaling pathway (AID 1224838); also: nearly all actives have a fitted effect of over 40% in size
Nuclear receptor subfamily 1 group I member 3 (Homo sapiens), sequence (Q14994 whole entry, looked up): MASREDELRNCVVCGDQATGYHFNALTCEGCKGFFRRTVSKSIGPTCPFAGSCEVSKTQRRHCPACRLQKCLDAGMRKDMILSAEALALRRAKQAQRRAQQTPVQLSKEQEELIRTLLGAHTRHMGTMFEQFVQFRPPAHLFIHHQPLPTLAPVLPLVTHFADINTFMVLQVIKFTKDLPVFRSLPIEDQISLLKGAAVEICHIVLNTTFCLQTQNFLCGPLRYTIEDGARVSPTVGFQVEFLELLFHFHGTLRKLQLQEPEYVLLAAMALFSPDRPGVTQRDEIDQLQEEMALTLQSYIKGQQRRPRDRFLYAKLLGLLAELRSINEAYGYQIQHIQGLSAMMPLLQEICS
Summary of the method: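 Compounds were titrated across 15 concentrations onto HepG2 cells double-stably expressing hCAR and a CYP2B6-2.2kb reporter, together with 50 nM CITCO (final). After 24 h at 37 C, luciferase activity was measured by luminescence.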

[15] = molecular target: Nuclear receptor subfamily 1 group I member 3 (Homo sapiens) (UniProt Q14994); experiment: qHTS assay to identify small molecule agonists of the constitutive androstane receptor (CAR) signaling pathway (AID 1224839);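 also: HepG2 cells stably carrying human CAR and a CYP2B6 luciferase reporter; nearly all actives have a fitted effect of over 15% in size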
Summary of the method: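 Luminescence read-out (ONE-Glo, 30 min, room temperature) from double-stable HepG2-CYP2B6-hCAR cells exposed 24 h to 15-point compound series in presence of 0.75 uM PK11195 final.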

[16] = qHTS assay to identify small molecule antagonists of the estrogen related receptor signaling pathway with the pleiotropic PPARgamma coactivator (PGC) from Tox21 10K library (AID 1224841; call rule not given here)
Summary of the method: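 Antagonism in this quantitative HTS is taken from loss of luciferase signal in PGC/ERR cells. Cells (2,000/well) are treated with compounds in DMSO after a 6 h settling period and read by One-Glo luminescence after 18 h.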

[17] = qHTS assay to identify small molecule agonists of the estrogen related receptor signaling pathway with the pleiotropic PPARgamma coactivator (PGC) from Tox21 10K library (AID 1224842); also: nearly all actives have a fitted effect of over 15% in size
Summary of the method: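 PGC/ERR reporter cell line, 2,000 cells per well, incubated 6 h at 37 C before 23 nL compound in DMSO was added. After 18 h at 37 C, One-Glo luminescence read following 30 min at room temperature.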

[18] = qHTS assay to identify small molecule antagonists of the estrogen related receptor (ERR) signaling pathway from Tox21 library (AID 1224848); also: nearly all actives have a fitted effect of over 50% in size
Summary of the method: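 ERR reporter cell line (from NTP) seeded 2,000 cells/well, rested 6 h at 37 C/5% CO2, then pin-dosed with compounds in DMSO. After 18 h at 37 C, ONE-Glo added; luminescence read after 30 min at room temperature.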

[19] = qHTS assay to identify small molecule agonists of the estrogen related receptor (ERR) signaling pathway from Tox21 library (AID 1224849; calls by dose curve; also: nearly all actives have a fitted effect of over 15% in size); conditions: ERR reporter cell line, ONE-Glo luciferase, 18 h
Summary of the method: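 Agonist signal is luciferase luminescence from an ERR reporter cell line treated 18 h at 37 C with DMSO-dissolved compounds, read 30 min after ONE-Glo addition at room temperature.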

SMILES	Potency [1]	Potency [2]	Potency [3]	Potency [4]	Potency [5]	Potency [6]	Potency [7]	Potency [8]	outcome [9]	Potency [10]	Potency [11]	Potency [12]	Potency [13]	Potency [14]	Potency [15]	Potency [16]	Potency [17]	Potency [18]	activity change, positive = activation ([19]; at 42.5 µM (top of the series))	activity change, positive = activation ([19]; at 92.4 µM (top of the series))
C=C(C)C(=O)OCCC[Si](OC)(OC)OC	inactive	inactive	inactive	inactive	inactive	inactive	inactive	inactive	inactive	inactive	inactive	inactive	inactive							
Cc1cc(O)cc(C)c1Cl	inactive	inactive	inactive	inactive	inactive	inactive	inactive	inactive	inactive	inactive	inactive	inactive	inactive							
O=S(=O)(O)c1cc(S(=O)(=O)O)c2c(N=Nc3ccccc3)c(O)ccc2c1	54.7 µM (active) and 34.4 µM (active)	inactive				inactive	inactive		inactive	inactive			inactive	inactive	inactive					
CC1(C)O[C@@H]2C[C@H]3[C@@H]4C[C@H](F)C5=CC(=O)CC[C@]5(C)[C@H]4[C@@H](O)C[C@]3(C)[C@]2(C(=O)CO)O1	inactive	inactive	inactive	inactive	inactive	inactive	inactive	inactive	inactive	inactive		inactive				inactive	inactive	inactive	-3.03% (inactive)	-6.71% (inactive)
OCCOCCOCCOCCO	inactive	inactive	inactive	inactive	inactive	inactive	inactive	inactive	inactive	inactive	inactive	inactive	inactive							
NCc1cccc(CN)c1	inactive		inactive	inactive	inactive	inactive	inactive	inactive	inactive	inactive	inactive	inactive		inactive	inactive					
CCC(C)C=O (centres undefined)	inactive		inactive	inactive	inactive	4.32 µM (active) and inactive	inactive	inactive	inactive	inactive	inactive	inactive and 3.47 µM (active)		inactive	inactive					
O=C(O)c1ccc([N+](=O)[O-])cc1	inactive	inactive	inactive	inactive	inactive		inactive	inactive	inactive	inactive	inactive	inactive	inactive	inactive	inactive					
CC1(C)CC(N=C=O)CC(C)(CN=C=O)C1 (centres undefined)	inactive	inactive	inactive	inactive	inactive	inactive	inactive	inactive	inactive	inactive			inactive		inactive					
C=C1C2CCC(C2)C1(C)C (centres undefined)	inactive		inactive	inactive	inactive	inactive	inactive	inactive	inactive	inactive		inactive	inactive	inactive	inactive	inactive	inactive	inactive		0.557% (inactive) and 4.73% (inactive)
C[C@@H]1O[C@@H](OC[C@H]2O[C@@H](Oc3c(-c4ccc(O)c(O)c4)oc4cc(O)cc(O)c4c3=O)[C@H](O)[C@@H](O)[C@@H]2O)[C@H](O)[C@H](O)[C@H]1O	inactive	inactive	inactive	inactive	inactive	inactive	inactive		inactive	inactive	inactive			inactive	inactive					
CNC[C@H](O)[C@@H](O)[C@H](O)[C@H](O)CO	inactive	inactive	inactive	inactive	inactive	inactive	inactive	inactive		inactive	inactive	inactive	inactive	inactive	inactive					
O=C1CCCCC1	inactive		inactive	inactive	inactive		inactive	inactive	inactive	inactive	inactive	inactive	inactive	inactive	inactive	inactive	inactive	inactive		-2.85% (inactive) and -5.66% (inactive)
C/C=C(C)/C=C/C=C(C)C	inactive	inactive	inactive	inactive	inactive		inactive	inactive	inactive	inactive			inactive	inactive	inactive					
O=[N+]([O-])c1cccc(Cl)c1	inactive	inactive	inactive	inactive	inactive	6.74 µM (active) and inactive	inactive	inactive	inactive	inactive	inactive	inactive				inactive	inactive	inactive		8.37% (inactive) and -4.75% (inactive)
